Screens as filed in PubChem BioAssay.
An excerpt weighted towards active compounds, which were near 3.6% of everything screened.
D1 agonist: human D1 receptor agonism. HEK293 T-REx D1 cells, calcium flux, agonist mode. activation, % at 2 µM. P21728. AID 504660. 1% of 360,000 active; note: 0% is about no effect
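Tetracycline-induced HEK293 TREx D1 cells, force-coupled to calcium signalling, were dye-loaded with a no-wash calcium kit. Compound was pin-added after a 10 s baseline. Fluorescence was read kinetically at 1 cycle/s for 180 s, with calcium rises flagged as agonism.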
D1 potentiator: enhances dopamine response at the human D1 receptor | HEK293 TREx D1 cells, calcium flux, dopamine EC20 potentiation | P21728 | potentiation, % at 10 µM | 0.036% of 360,000 active | AID 504651; in the data active = potentiation above about 30%; note: 0% is about no effect
TRHR enhancer: allosterically enhances the human TRH receptor. P34981. TRHR cells, fluo-8 calcium fluorescence, EC20 TRH enhancement. enhancement, % at 2 µM. 0.66% of 360,000 active; in the data active = enhancement above about 30%; note: 0% is about no effect
Target sequence (P34981 whole entry, looked up): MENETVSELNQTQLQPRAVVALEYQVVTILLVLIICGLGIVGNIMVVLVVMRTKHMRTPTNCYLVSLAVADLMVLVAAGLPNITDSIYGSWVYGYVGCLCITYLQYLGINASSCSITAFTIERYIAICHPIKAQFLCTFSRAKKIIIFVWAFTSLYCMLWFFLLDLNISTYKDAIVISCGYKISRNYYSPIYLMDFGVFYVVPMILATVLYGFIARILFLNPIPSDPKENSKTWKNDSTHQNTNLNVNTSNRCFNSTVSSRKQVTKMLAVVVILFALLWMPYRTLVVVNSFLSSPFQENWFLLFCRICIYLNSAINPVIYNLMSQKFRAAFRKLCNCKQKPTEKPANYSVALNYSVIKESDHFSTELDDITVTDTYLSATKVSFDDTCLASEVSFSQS
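TRHR-expressing cells loaded with fluo-8 calcium dye were read kinetically (ex 480/em 530) during compound addition, then stimulated with an EC20 of TRH (10 nM final). Enhancement of the Gq-mediated intracellular calcium response was scored.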
LDHA block: blocks human lactate dehydrogenase A; P00338; purified LDHA, NADH/diaphorase-resazurin fluorescence; stronger effect = lower value; activity change, % (values are at about 110 or 230 µM); 0.15% of 480,000 active; AID 1347041; in the data active = activity change below about -30%;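 note: plate controls were DMSO wells for no effect and wells without enzyme for full effect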
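LDH5 2 nM; NADH 0.06 mM, pyruvate 0.2 mM; 200 mM Tris pH 7.4, EDTA, Tween-20; 5 min RT. Detection: diaphorase 0.133 mg/mL + resazurin 37 µM, fluorescence ex540/em590 at 0 and 20 min; normalized to enzyme-free and DMSO wells.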
D1 antag: human D1 dopamine receptor antagonism | HEK293 TREx D1 cells, calcium flux, dopamine EC80; stronger effect = lower value | P21728 | activity change, negative = inhibition, % at 10 µM | 3.2% of 360,000 active; in the data active = activity change below about -30%; note: % is set by controls: 0 for no effect and ±100 for the full control effect
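Allosteric or orthosteric antagonism assessed as attenuation of the calcium response to EC80 dopamine, added 180 s after compound, in induced HEK293 Trex D1 cells loaded with no-wash calcium dye.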
TRHR ag: TRH receptor (human) agonism | P34981 | TRHR cells, calcium flux fluo-8, FDSS agonist mode | activation, % at 2 µM | 0.18% of 360,000 active; note: 0% is about no effect
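TRHR-expressing cells, plated overnight in medium with 10% serum, were loaded with fluo-8 calcium dye at room temperature. After a 10 s baseline, library compound was pin-added and calcium release was recorded kinetically (ex 480/em 530) as agonist response.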
An asterisk follows results filed as active; x = no result given; ! = not confirmed by another sample. Cut-off read from the data, not from the text of the source, unless noted: active = activation above about 30%; inactive = the rest.

SMILES	D1 agonist	D1 potentiator	TRHR enhancer	LDHA block	D1 antag	TRHR ag
COc1ccccc1Cc1nc2ccccc2nc1SC(C)C(=O)NCc1ccco1 (stereo unspecified)	x	x	x	7.7	x	x
Cc1cccc(C)c1OCC(O)Cn1cnc2ncccc2c1=O (stereo unspecified)	x	x	x	6.5	x	x
O=c1c2cc(F)ccc2sn1-c1ccccc1Cl	x	x	x	-42.9*	x	x
CCC(=O)N1CCN(c2ccc(NC(=O)c3ccc([N+](=O)[O-])o3)cc2)CC1	0.8	-4.2	4.9	6.8	4.1	0.3
O=C(CC1C(=O)NCCN1C(=O)CN1CCN(C(=O)c2ccco2)CC1)Nc1ccc2c(c1)OCO2 (stereo unspecified)	x	x	x	0.0	x	x
Cc1cc(C)cc(N(CC(=O)NC2CCCC2)C(=O)CCC(=O)Nc2nc(C)cs2)c1	57.5*	-8.7	23.0	-5.1	-19.4	-0.2
Cn1nc(C(F)(F)F)c(CO)c1Sc1ccc(F)cc1	0.8	1.4	30.2*	-6.0	12.3	0.1
O=C(CCCCCl)Nc1c2c(nc3ccccc13)CCC2	0.7	0.3	-3.9	-10.1	20.4	0.5
Cc1ccc(C23CC4CC(CC(NC(=O)NCCN(C)C)(C4)C2)C3)cc1	5.5	-5.0	-2.1	2.4	10.0	0.4
CC1(C)Cc2cccc(C(=O)Nc3ccc(Cl)cc3)c2O1	3.9	-3.6	7.1	1.7	-34.2*	-0.3
O=C(CSc1nnc(CNC(=O)c2ccc(F)cc2)o1)c1ccccc1	4.3	-9.7	-5.0	2.0	-31.0*	-0.8
CCOc1ccc(Br)cc1CNCCSc1nnnn1-c1ccccc1	105.8*	0.7	-13.8	0.4	-37.9*	7.3
O=C(NCc1ccc(F)cc1)c1ccc(CSCc2cccc(Cl)c2)o1	19.6	-7.2	-3.4	-1.4	-1.3	0.6
CCOc1cc(C(=O)Nc2ccc([N+](=O)[O-])cn2)cc(OCC)c1OCC	4.2	-5.0	-2.8	-5.5	-50.9*	0.0
COc1ccccc1CNCC(O)(c1ccc(Cl)cc1)c1ccc(Cl)cc1	6.4	1.2	1.9	0.6	23.0	0.7
COc1ccc(C(=O)/C(C#N)=N/Nc2cccc([N+](=O)[O-])c2)cc1	19.8	-8.7	-13.9	-7.3	-32.5*	1.0
CC(=Nc1ccc(Br)cc1)c1sc2ccccc2c1O	62.3*	1.3	0.6	-3.4	-3.2	12.2
O=C(NC(NNc1ccc([N+](=O)[O-])cc1)(C(F)(F)F)C(F)(F)F)c1ccccc1Cl	13.0	-3.1	11.5	10.2	-37.6*	-1.2
CC(=O)Nc1csc2ccccc12	0.1	-1.9	-4.9	0.6	-16.2	-0.2
Cc1ccc(-c2cnc(-c3ccccc3C(=O)OCC(=O)N(CCC#N)CCC#N)o2)cc1	x	x	x	5.3	x	x
CC(Sc1nc(NC2CC2)c2ccccc2n1)C(=O)N(C)C (stereo unspecified)	x	x	x	-2.0	x	x
CN(C)CCNS(=O)(=O)c1ccc(N2CCc3ccccc32)c([N+](=O)[O-])c1	64.5*	-5.0	-4.9	0.6	-2.8	-0.8
CC1CCCCN1Cc1c(O)ccc2c(=O)c(-c3nc4ccccc4s3)coc12 (stereo unspecified)	2.1	-0.7	31.6*	1.4	-4.5	-0.2
CNc1ccc(C(=O)OCC(=O)Nc2ccnn2C(C)C)cc1[N+](=O)[O-]	3.5	-6.2	-2.8	-1.3	-42.1*	0.1
COc1ccc(C(=O)/C=C/c2cc(OC)ccc2OC)cc1	x	x	x	7.3	x	x
O=C(NNC(=O)c1cccs1)c1cccnc1	-0.4	-11.1	1.7	-11.0	-53.7*	0.4
Cc1ccc(S(=O)(=O)N(Cc2cnn(C)c2)C(C)C)c(Cl)c1	x	x	x	11.0	x	x
CSc1nc(N)nc(SCC(=O)Nc2cccc(F)c2)c1C#N	19.3	-13.3	5.3	0.8	-44.5*	-1.4
CC(=O)Nc1ccc(NC(=O)CN(C)S(=O)(=O)c2ccc3nc(C)sc3c2)cc1	3.0	-0.7	-1.9	0.2	-0.8	-0.2
